# Laboratory results published in PubChem BioAssay AID2620 (National Center for Advancing Translational Sciences (NCATS), 2010).
# Records with an inconclusive call do not appear. Calls of active or inactive are those of the source. Calls come from the whole dose curve; as a rule, active = well fitted curve in the direction sought with a large enough effect; inconclusive = small, poorly fitted or top-dose-only effect, or another doubt; inactive = no such curve, though single readings can be large or run the other way.
# Biological target: Pyruvate kinase PKM (Homo sapiens) (UniProt P14618)
# Assay: Secondary LDH Assay for Activators of Human Pyruvate Kinase M1 Isoform: for Probe SAR; note: % of control where 0% means no effect
# Details: purified hPK-M1, LDH-coupled NADH fluorescence kinetic; series mostly up to 58.2 µM; activity change, negative = inhibition: at the top concentration
# Text: NIH Chemical Genomics Center [NCGC]
# Matthew G. Vander Heiden, M.D., Ph.D. [Harvard Medical School, 77 Avenue Louis Pasteur, Boston, MA 02115]
# Human pyruvate kinase […] (hPK-M1)enzyme was supplied as a highly purified (>95% pure) preparation from Harvard Medical School and a secondary assay was used to evaluate compounds. This assay couples the formation of pyruvate from […] using lactate dehydrogenase (LDH) and NADH. The depletion of NADH is followed in a fluorescent-based kinetic assay that follows the formation of pyruvate to lactate, as catalyzed LDH. Pyruvate kinase substrates, PEP and ADP, were present in the assay at 0.1 mM and 4 mM respectively. In this kinetic assay initial rates were determined by following the fluorescence of NADH depletion.
# NCGC Assay Protocol Summary:
# Three uL of substrate mix (final concentration, 50 mM Tris-Cl pH 8.0, 200 mM KCl, 15 mM MgCl2, 0.1 mM PEP, 4.0 mM ADP, and 0.2 mM NADH) was dispensed into black-solid 1536 well plates. 23 nL of compounds were delivered by a pin tool and 1 uL of enzyme mix (final concentrations, 10 nM hPK-M1 and 1 uM of LDH) was added. Plates were immediately placed in ViewLux (Perkin Elmer) and NADH fluorescence was determined at 30 second exposure intervals for between 3 and 6 minutes. Data were normalized to the uninhibited controls.
# Chain of Pyruvate kinase PKM (Homo sapiens) (P14618 whole entry, looked up, canonical isoform): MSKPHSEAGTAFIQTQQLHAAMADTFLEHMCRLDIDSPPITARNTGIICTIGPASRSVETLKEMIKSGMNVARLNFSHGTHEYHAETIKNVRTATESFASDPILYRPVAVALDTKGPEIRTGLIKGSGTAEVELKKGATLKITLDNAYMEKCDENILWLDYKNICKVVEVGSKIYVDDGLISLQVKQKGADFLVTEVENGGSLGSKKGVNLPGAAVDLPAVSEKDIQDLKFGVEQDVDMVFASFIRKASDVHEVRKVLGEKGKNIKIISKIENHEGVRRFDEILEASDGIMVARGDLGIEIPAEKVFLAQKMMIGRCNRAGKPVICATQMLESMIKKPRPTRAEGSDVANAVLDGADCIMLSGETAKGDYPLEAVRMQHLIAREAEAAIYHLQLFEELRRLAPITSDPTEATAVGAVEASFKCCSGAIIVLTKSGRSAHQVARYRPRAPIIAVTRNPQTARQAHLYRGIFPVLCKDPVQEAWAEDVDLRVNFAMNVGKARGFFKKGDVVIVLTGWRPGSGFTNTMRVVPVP
row,Structure (SMILES),"activity change, negative = inhibition"
1,O=C1CCc2cc(S(=O)(=O)Nc3ccc(-c4ccccc4)cc3)ccc2N1,3.36% (inactive)
2,O=S1(=O)N=C(Oc2cccc(Cl)c2)c2ccccc21,2.94% (inactive)
3,CC(=O)Nc1cccc(S(=O)(=O)Nc2ccc(C)c(C)c2)c1,2.8% (inactive)
4,Cc1ccc(NS(=O)(=O)c2cc3c(cc2Br)NC(=O)CO3)cc1C,4.41% (inactive)
5,CNc1cccc(S(=O)(=O)N2CCCN(S(=O)(=O)c3ccc4c(c3)OCCO4)CC2)c1,4.62% (inactive)
6,O=C1c2ccccc2C(=O)N1c1ccc2ccccc2n1,-5.97% (inactive)
7,Cc1cccc(NS(=O)(=O)c2ccc3c(c2)CCC(=O)N3)c1,5.91% (inactive)
8,CC(C)Nc1cccc(S(=O)(=O)N2CCCN(S(=O)(=O)c3ccc4c(c3)OCCO4)CC2)c1,2% (inactive)
9,Cc1ccc2nc(-c3ccc(C)o3)c(NC3CCCC3)n2c1,-5.73% (inactive)
10,Cc1ccc(NS(=O)(=O)c2ccc3c(c2)CC(=O)N3C)cc1C,3.41% (inactive)
11,Cc1ccccc1NS(=O)(=O)c1ccc2c(c1)CCC(=O)N2,4.43% (inactive)
12,Cc1ccc(N2C(=O)c3ccccc3C2=O)c(C)c1,-3.72% (inactive)
13,COc1cc(F)c(S(=O)(=O)N2CCCN(S(=O)(=O)c3cccc(N)c3)CC2)c(F)c1,13.9% (inactive)
14,O=C1CCc2cc(S(=O)(=O)Nc3ccccc3Cl)ccc2N1,-4.68% (inactive)
15,O=C1CCc2cc(S(=O)(=O)Nc3cc(F)cc(Cl)c3)c(F)cc2N1,2.41% (inactive)
16,O=C1c2ccccc2C(=O)N1Cc1ccncc1,1.41% (inactive)
17,O=C1c2ccccc2C(=O)N1c1cccc2cnccc12,-2.27% (inactive)
18,O=C1NS(=O)(=O)c2ccccc21,-0.749% (inactive)
19,Cc1ccc2nc(-c3ccc(C)o3)c(Nc3ccc(F)cc3)n2c1,-22% (inactive)
20,Cc1ccc(NS(=O)(=O)c2ccc3c(c2)C(Cl)(Cl)C(=O)N3)cc1C,16.8% (inactive)

row,Structure (SMILES),"activity change, negative = inhibition"
1,CCNc1cccc(S(=O)(=O)N2CCCN(S(=O)(=O)c3ccc4c(c3)OCCO4)CC2)c1,7.36% (inactive)
2,Cc1ccc(NS(=O)(=O)c2cc3c(cc2Cl)NC(=O)C3)cc1C,-4.8% (inactive)
3,O=C1CCc2cc(S(=O)(=O)Nc3cccc(F)c3)ccc2N1,-2.67% (inactive)
4,COc1cccc(NS(=O)(=O)c2ccc3c(c2)CCC(=O)N3)c1,3.28% (inactive)
5,Cc1c(Cl)cccc1NS(=O)(=O)c1cc2c(cc1F)NC(=O)CC2,4.48% (inactive)
6,O=C1CCc2cc(S(=O)(=O)Nc3cccnc3)ccc2N1,-5.72% (inactive)
7,Cc1ccc2nc(-c3cccs3)c(Nc3ccccc3)n2c1,-2.02% (inactive)
8,CCNc1cccc(S(=O)(=O)N2CCN(S(=O)(=O)c3ccc4c(c3)OCCO4)CC2)c1,-3.37% (inactive)
9,O=C1CCc2cc(S(=O)(=O)Nc3ccccn3)ccc2N1,-5.19% (inactive)
10,O=C1CCc2cc(S(=O)(=O)Nc3ccc(Cl)c(Cl)c3)c(F)cc2N1,3.26% (inactive)
11,O=C1c2ccccc2C(=O)N1c1ncccc1O,6.3% (inactive)
12,COc1cccc(N2C(=O)c3ccccc3C2=O)n1,2.67% (inactive)
13,O=C1c2ccccc2C(=O)N1c1ccc(Cl)cc1,-5.95% (inactive)
14,O=C1c2ccccc2C(=O)N1c1cc(=O)c2ccccc2[nH]1,2.86% (inactive)
15,Cn1c2cc(S(C)=O)sc2c2cnn(Cc3cccc(N)c3)c(=O)c21 (stereo not given),1.03% (inactive)
16,Cc1ccc(NS(=O)(=O)c2ccc3c(c2)CCN(C(=O)C(F)(F)F)C3)cc1C,0.987% (inactive)
17,Cc1c(Cl)cccc1NS(=O)(=O)c1cc2c(cc1Cl)CCC(=O)N2,2.07% (inactive)
18,COc1cccc(Cn2ncc3c4sc(S(C)=O)cc4n(C)c3c2=O)c1 (stereo not given),-3.35% (inactive)
19,Cc1ccc(NS(=O)(=O)c2cc3c(cc2-c2ccco2)NC(=O)CO3)cc1C,18.3% (inactive)
20,Cc1ccc(NS(=O)(=O)c2ccc3c(c2)oc(=O)n3C)cc1C,9.95% (inactive)
